High-throughput results (PubChem BioAssay)
Compounds with a hit are over-represented: about 6.2% of the library has one in this group of screens.
HCMV antiviral: qHTS Assay for inhibitors of the human cytomegalovirus (HCMV) | activity change, negative = inhibition, % at 57.5 µM | HFF cells, HCMV-luciferase reporter, 72 h; stronger effect = lower value | 4.5% of 410,000 active | AID 1259415, 2018; in the data active = activity change below about -60%; inconclusive = no clear call, values can overlap the other calls; inactive = above about -39%
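Cell-based, HFFs, 1000 cells/well, 16 h 37C; cpds in DMSO + HCMV-luc, MOI 1 PFU/cell; 72 h 37C; OneGlo luminescence after 5 min RT; norm. to buffer vs Salinomycin 10uM.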
FMDV inh: High Throughput Screening for Foot and Mouth Disease Virus Antivirals; Potency, µM (top dose mostly 57.9 µM), without a hit: top-dose activity change, negative = inhibition, actives largely listed as inhibitors; AID 1159524, 2015; FMDV antiviral cell-based qHTS; 1.2% of 410,000 active; calls by dose curve; tested in HEK293T cells; also: read-out not given here; potency is read from the fitted curve at half-maximal effect; nearly all actives have a fitted effect of over 45% in size
Marburg entry inh: qHTS for inhibitors of binding or entry into cells for Marburg Virus; 1.8% of 300,000 active; Potency, µM (series often up to 37.8 µM), inactives show at the highest dose activity change, negative = inhibition, most hits filed as inhibitors; AID 540276, 2011; Marburg virus pseudotyped entry inhibition, cell reporter; calls by dose curve; tested in HEK293 cells; also: potency is read from the fitted curve at half-maximal effect
Lassa entry inh: qHTS for Inhibitors of binding or entry into cells for Lassa Virus; Lassa virus pseudotype entry inhibition, cell reporter; Potency, µM (highest dose often 37.9 µM), for the others: at the highest dose activity change, negative = inhibition, hits mostly inhibitors; 1.2% of 300,000 active; AID 540256, 2011; calls by dose curve; tested in HEK293 cells; also: potency is read from the fitted curve at half-maximal effect; nearly all actives have a fitted effect of over 50% in size
Active calls of the source: *; [ ] = dose if it differs, or a comment. % is scaled to controls: 0 for no effect and ±100 for the full control effect.

`CCOC(=O)C1CCCN(c2nc(C)nc3c2oc2ccccc23)C1` (stereo not given) gave HCMV antiviral 3, FMDV inh 22µM*, Marburg entry inh inconclusive and Lassa entry inh inconclusive.
CCOc1cccc(C=NNc2nc(=O)cc(C(=O)OC)s2)c1O was read as HCMV antiviral -27.
`CCOC(=O)N1CCN(S(=O)(=O)c2ccc(C(=O)N(CCN(CC)CC)c3nc4c(C)cccc4s3)cc2)CC1` gave HCMV antiviral 20, FMDV inh -14%, Marburg entry inh inconclusive and Lassa entry inh 0%.
Screening COc1cccc(N/C(SCc2cccc([N+](=O)[O-])c2)=C(/C#N)C(N)=O)c1 returned HCMV antiviral -2, FMDV inh 35µM*, Marburg entry inh inconclusive and Lassa entry inh inconclusive.
Screening O=C1OC(Nc2nc(-c3ccc(F)cc3)cs2)c2ccccc21 (stereo not given) returned HCMV antiviral -91*, FMDV inh -19%, Marburg entry inh inconclusive and Lassa entry inh 1%[46.1 µM].
For O=C(c1cnsn1)N1CCOc2ccc(CN3CCOCC3)cc2C1 the results were FMDV inh 18%.
For Cc1cccc(C(=O)N2CCc3cc(CNC(=O)c4ccco4)ccc32)c1 the results were HCMV antiviral -38, FMDV inh 28µM* and Lassa entry inh 20%[46.1 µM].
For CS(=O)(=O)c1nc([N+](=O)[O-])nn1CCCc1ccccc1 the results were FMDV inh 18µM*, Marburg entry inh inconclusive and Lassa entry inh 5%.
COc1ccc(N2C(=O)C3CC(C)=C(C)CC3C2=O)c(OC)c1 (stereo not given) was read as HCMV antiviral 1, FMDV inh -22%, Marburg entry inh -4% and Lassa entry inh 8%.
CC(C)(C)OC(=O)N1CCC(c2c(C(=O)N3CCCCC3)cnn2-c2ccc(F)cc2F)CC1 was read as HCMV antiviral 0, FMDV inh -12% and Lassa entry inh inconclusive.
COc1ccc(CN2C(=O)C(n3ccc4ccccc43)c3cccc(F)c32)cc1 (stereo not given) was read as HCMV antiviral -72*.
`C/C(=N/NC(=O)CNC(=O)COc1cccc(C)c1)c1ccco1` gave HCMV antiviral 1, FMDV inh 2%, Marburg entry inh inconclusive and Lassa entry inh -1%.
`C[C@@H]1[C@@H](c2ccccc2)Cc2nc3ccccc3nc2C[C@H]1C(=O)N1CCCC1` gave Marburg entry inh -15%[14.2 µM].
For COc1cccc(NC(=O)Cn2c(-c3nonc3N)nc3ccccc32)c1 the results were HCMV antiviral -2, FMDV inh -7%, Marburg entry inh 1%[46.1 µM] and Lassa entry inh 0%[46.1 µM].
C#CCN(C[C@@H]1[C@@H](OC(=O)NCc2ccco2)[C@@H](OC(=O)NCc2ccco2)Cn2c(=O)n(CCCCCC)c(=O)n21)S(=O)(=O)c1ccc(C)cc1 was read as HCMV antiviral -74* and FMDV inh 28µM*.
`O=C(Oc1ccc([N+](=O)[O-])cc1)c1cc(-c2ccccc2)nc2ccccc12` gave HCMV antiviral -7, FMDV inh 20µM*, Marburg entry inh 1% and Lassa entry inh 5%.
CC(O)C(NS(=O)(=O)c1ccc(Cl)cc1)C(=O)OCC(=O)c1c[nH]c2ccccc12 (stereo not given) was read as HCMV antiviral 47, FMDV inh 16µM*, Marburg entry inh inconclusive and Lassa entry inh inconclusive.
For CCOC(=O)[C@]12Cc3cc4ccccc4cc3[C@H]1N(Cc1ccccc1)C(=O)c1ccccc12 the results were HCMV antiviral -97* and FMDV inh inconclusive.
`Cc1ccc(C)c(CN2C(=O)c3ccccc3Sc3ccc(C(=O)NCc4cccs4)cc32)c1` gave HCMV antiviral -62*, FMDV inh -4% and Lassa entry inh -11%[46.1 µM].
`Cc1ccccc1CCNC(=O)c1cc2ccccn2n1` gave HCMV antiviral 89, FMDV inh 27% and Lassa entry inh 3%[46.1 µM].
Screening COc1cc(/C=C/C(=O)c2ccc3c(c2)OCO3)cc(OC)c1OC returned FMDV inh 22µM*.
COc1cc(N(C)C)ccc1C=c1c2ccccc2n2c1cc(-c1ccccc1)[n+]2C was read as HCMV antiviral -99*, FMDV inh inconclusive, Marburg entry inh inconclusive and Lassa entry inh inconclusive.
For Cc1ccnc2c(N3C(=O)C4C5c6ccccc6C(c6ccccc65)C4C3=O)cccc12 (stereo not given) the results were HCMV antiviral inconclusive, FMDV inh inconclusive, Marburg entry inh inconclusive and Lassa entry inh 21µM*.
Screening CCOC(=O)CNC(=S)N(CCCN1CCCCC1)Cc1cccs1 returned HCMV antiviral -34, FMDV inh 4%, Marburg entry inh inconclusive and Lassa entry inh -13%.
Screening CCOC(=O)c1sc2nc(C)nc(NCc3ccccc3OC)c2c1C returned HCMV antiviral -73*, FMDV inh inconclusive, Marburg entry inh inconclusive and Lassa entry inh -14%[46.1 µM].
Fc1ccc(CN2CCN(c3ncccn3)CC2)cc1 was read as HCMV antiviral -34, Marburg entry inh -16% and Lassa entry inh 9%.
For CCC(=O)Nc1ccc(/C=C(\C(C)=O)C(=O)c2ccccc2)cc1 the results were HCMV antiviral -25, FMDV inh 28µM*, Marburg entry inh 15% and Lassa entry inh -28%.
`Cc1ccc(Cl)cc1NC(=O)Nc1cccs1` gave HCMV antiviral inconclusive, FMDV inh 4%, Marburg entry inh 10µM* and Lassa entry inh -3%.
`COc1ccc(N2CCN(C(=O)CCCOc3cc(=O)n(C)c4ccccc34)CC2)cc1` gave HCMV antiviral 136, FMDV inh inconclusive, Marburg entry inh inconclusive and Lassa entry inh 9%.
`Cc1ccccc1C(=O)N1CCN(c2ccc(NC(=O)c3ccc4c(c3)OCCO4)cc2)CC1` gave HCMV antiviral -89*, FMDV inh 7.1µM*, Marburg entry inh 5µM* and Lassa entry inh inconclusive.
For COc1ccccc1NS(=O)(=O)c1cc(NC(=O)c2sccc2C)ccc1N1CCCC1 the results were HCMV antiviral inconclusive, FMDV inh 91%, Marburg entry inh inconclusive and Lassa entry inh -18%.
O=[N+]([O-])c1ccc(COc2ccc(-c3[nH]ncc3-c3ccc(Cl)cc3)c(O)c2)cc1 was read as HCMV antiviral -7, FMDV inh 32µM*, Marburg entry inh inconclusive and Lassa entry inh inconclusive.
For Cc1ccc(C(CC(=O)Nc2ccc(F)c(Cl)c2)N2Cc3ccccc3C2=O)cc1 (stereo not given) the results were HCMV antiviral -104*, FMDV inh 3% and Lassa entry inh 4%[46.1 µM].
For CC(C)(C)c1ccc(C(=O)N2CCC3(CC2)CC3C(=O)NCCc2ccccn2)cc1 (stereo not given) the results were FMDV inh 26%.
O=c1c(-c2nc3ccccc3s2)cccn1Cc1ccc(Cl)c(Cl)c1 was read as HCMV antiviral -63*, FMDV inh 23%, Marburg entry inh 1% and Lassa entry inh 4%.
Screening Cc1ccc2nc(/C(C#N)=C/c3ccc(-c4ccccc4C(=O)O)o3)[nH]c2c1 returned HCMV antiviral -6 and FMDV inh 7%.
Screening COc1ccc(OC)c(N2CC(O)=C(c3nc4ccccc4s3)C2=N)c1 returned HCMV antiviral -9, FMDV inh 7%, Marburg entry inh inconclusive and Lassa entry inh inconclusive.
Cn1c(=O)c2cc(NC(=S)NC3CCCCC3)ccc2n1Cc1cccc(C(F)(F)F)c1 was read as HCMV antiviral -71* and FMDV inh 8%.
